Measured values: PubChem BioAssay (EPA / NIEHS)
Inconclusive results are not listed. The source holds several records for some structures; these can differ, active in one and inactive in another. Calls of active or inactive are those of the source. The calls were made as follows, unless noted: active = hit-call score of the fitted dose curve at least 0.9, where 1 is the maximum; inactive = score below 0.9.

system: not listed separately; test: CCTE_Shafer_MEA_dev_per_network_spike_spike_number_mean: CCTE's Neural Network Formation Assay for Mean Number of Spikes in a Network Spike, Shafer Lab (AID 2284053);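 as to AC50: fitted as decrease in spikes per network spike relative to DMSO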
Summary of the method: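 First, rat cortical cells (1.5 x 10^5/well) were seeded onto MEA wells; second, dosing began at plating and was refreshed on DIV 5 and 9; finally, network-spike spike counts across DIV 5–12 were summarized as AUC.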

| Compound | outcome | AC50 |
| --- | --- | --- |
| OCC(F)(F)C(F)(F)C(F)(F)C(F)(F)C(F)(F)C(F)(F)CO | inactive |  |
| OCC(O)CC(F)(F)C(F)(F)C(F)(F)C(F)(F)F (stereo unspecified) | inactive |  |
| O=S(=O)(O)CCC(F)(F)C(F)(F)C(F)(F)C(F)(F)F | inactive |  |
| NC(=O)C(F)(F)C(F)(F)C(F)(F)F | inactive |  |
| C=CC(=O)OCCC(F)(F)C(F)(F)C(F)(F)C(F)(F)F |  | 15 µM (active) |
| CCN(CCO)S(=O)(=O)C(F)(F)C(F)(F)C(F)(F)C(F)(F)C(F)(F)C(F)(F)C(F)(F)C(F)(F)F | inactive |  |
| NC(=O)C(F)(F)C(F)(F)C(F)(F)C(F)F | inactive |  |
| C=CC(=O)OCC(F)(F)C(F)(F)C(F)(F)COC(=O)C=C |  | 4.72 µM (active) |
| O=S(=O)(O)CCC(F)(F)C(F)(F)C(F)(F)C(F)(F)C(F)(F)C(F)(F)C(F)(F)C(F)(F)F | inactive |  |
| CO[Si](C)(CCC(F)(F)C(F)(F)C(F)(F)C(F)(F)C(F)(F)C(F)(F)F)OC | inactive |  |
| OCC(F)(F)C(F)(F)C(F)(F)CO | inactive |  |
| OC(O)C(F)(F)C(F)(F)F | inactive |  |
| NC(O)(C(F)(F)F)C(F)(F)F | inactive |  |
| OCCCCC(F)(F)C(F)(F)C(F)(F)C(F)(F)F | inactive |  |
| CNS(=O)(=O)C(F)(F)C(F)(F)C(F)(F)C(F)(F)C(F)(F)C(F)(F)C(F)(F)C(F)(F)F | inactive |  |
| NC(=O)C(F)(F)C(F)(F)C(F)(F)C(F)(F)C(N)=O | inactive |  |
| OCC(F)(F)C(F)(F)C(F)(F)C(F)(F)C(F)(F)C(F)(F)C(F)(F)C(F)(F)CO | inactive |  |
| FC(F)(F)C(F)(F)C(F)(F)C(F)(F)C(F)(F)C(F)(F)C(F)(F)CCI | inactive |  |
| O=C(O)C(F)(F)C(F)(F)C(F)(F)OC(F)(F)F | inactive |  |

system: DIO3 (gene 1735); test: CCTE_GLTED_hDIO3: CCTE's human Deiodinase 3 (DIO3) Inhibition Assay, Great Lakes Toxicology and Ecology Division (GLTED) Lab (AID 2284055; active = hit-call score of the fitted dose curve at least 0.9, where 1 is the maximum;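 also: potency is for inhibition seen as loss of released iodide signal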)
Summary of the method: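 Enzyme activity is tracked as iodide release from substrate by recombinant human DIO3 over 3 h with chemical present. A second Sandell-Kolthoff step converts iodide to an absorbance signal, fitted relative to DMSO.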

| Compound | AC50 |
| --- | --- |
| CCCCCCCCCCCCCC[P+](CCCC)(CCCC)CCCC | 3.56 µM (active) |
| C=C(C)C(=O)OCC(F)(F)C(F)(F)C(F)(F)C(F)F | 14.2 µM (active) |
| CCCCCCCCn1sc(Cl)c(Cl)c1=O | 7.82 µM (active) |
| C=CC(=O)OCCC(F)(F)C(F)(F)C(F)(F)C(F)(F)F | 51.8 µM (active) |
| CCCCCCCC/C=C\CCCCCCCC(=O)OCC(O)CO (stereo unspecified) | 21.3 µM (active) |
| C=CC(=O)OCC(F)(F)C(F)(F)C(F)(F)COC(=O)C=C | 45.1 µM (active) |
| CCN=c1cc2oc3cc(NCC)c(C)cc3c(-c3ccccc3C(=O)OCC)c-2cc1C | 157 µM (active) |
| CCN=C1C=CC(=C(c2ccc(N(CC)CC)cc2)c2ccc(N(CC)CC)cc2)c2ccccc21 | 8.42 µM (active) |
| CCCCCCCC/C=C\CCCCCCCC(=O)N(C)CC(=O)O | 22 µM (active) |
| CCCCCCCCCCCCC[N+](C)(C)Cc1ccccc1 | 17 µM (active) |

system: not listed separately; test: CCTE_Shafer_MEA_dev_LDH: CCTE's Lactate Dehydrogenase Assay for Cytotoxicity in the Neural Network Formation Assay, Shafer Lab (AID 2284068; active = hit-call score of the fitted dose curve at least 0.9, where 1 is the maximum;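 also: exposure for twelve days from plating with re-dosing on DIV 5 and 9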)
Summary of the method: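 Developing rat cortical networks on MEA plates are exposed to compound for 12 days from plating. LDH activity is measured spectrophotometrically, with DMSO as baseline.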

| Compound | outcome | AC50 |
| --- | --- | --- |
| OCC(F)(F)C(F)(F)C(F)(F)C(F)(F)C(F)(F)C(F)(F)CO | inactive |  |
| O=S(=O)(O)CCC(F)(F)C(F)(F)C(F)(F)C(F)(F)F | inactive |  |
| NC(=O)C(F)(F)C(F)(F)C(F)(F)F | inactive |  |
| C=CC(=O)OCCC(F)(F)C(F)(F)C(F)(F)C(F)(F)F |  | 15 µM (active) |
| CCN(CCO)S(=O)(=O)C(F)(F)C(F)(F)C(F)(F)C(F)(F)C(F)(F)C(F)(F)C(F)(F)C(F)(F)F | inactive | 10.1 µM (active) |
| NC(=O)C(F)(F)C(F)(F)C(F)(F)C(F)F | inactive |  |
| C=CC(=O)OCC(F)(F)C(F)(F)C(F)(F)COC(=O)C=C |  | 5.84 µM (active) |
| CO[Si](C)(CCC(F)(F)C(F)(F)C(F)(F)C(F)(F)C(F)(F)C(F)(F)F)OC | inactive |  |
| OCC(F)(F)C(F)(F)C(F)(F)CO | inactive |  |
| OC(O)C(F)(F)C(F)(F)F | inactive |  |
| NC(O)(C(F)(F)F)C(F)(F)F | inactive |  |
| OCCCCC(F)(F)C(F)(F)C(F)(F)C(F)(F)F | inactive |  |
| CNS(=O)(=O)C(F)(F)C(F)(F)C(F)(F)C(F)(F)C(F)(F)C(F)(F)C(F)(F)C(F)(F)F | inactive |  |
| NC(=O)C(F)(F)C(F)(F)C(F)(F)C(F)(F)C(N)=O | inactive |  |
| OCC(F)(F)C(F)(F)C(F)(F)C(F)(F)C(F)(F)C(F)(F)C(F)(F)C(F)(F)CO |  | 23.3 µM (active) |
| FC(F)(F)C(F)(F)C(F)(F)C(F)(F)C(F)(F)C(F)(F)C(F)(F)CCI | inactive |  |
| O=C(O)C(F)(F)C(F)(F)C(F)(F)OC(F)(F)F | inactive |  |

system: not listed separately; test: CCTE_Shafer_MEA_dev_AB: CCTE's Alamar Blue Assay for Cytotoxicity in the Neural Network Formation Assay, Shafer Lab (AID 2284083; active = hit-call score of the fitted dose curve at least 0.9, where 1 is the maximum;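 also: resazurin reduction fluorescence as viability of cultured neurons; twelve days of exposure from plating with re-dosing on DIV 5 and 9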)
Summary of the method: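 Cytotoxicity companion to the developmental MEA: primary rat cortical neurons, 12-day exposure starting day 0, compound refreshed DIV 5 and 9; resazurin fluorescence, fitted against DMSO vehicle.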

| Compound | AC50 | outcome |
| --- | --- | --- |
| C=CC(=O)OCCC(F)(F)C(F)(F)C(F)(F)C(F)(F)F | 21.8 µM (active) |  |
| CCN(CCO)S(=O)(=O)C(F)(F)C(F)(F)C(F)(F)C(F)(F)C(F)(F)C(F)(F)C(F)(F)C(F)(F)F |  | inactive |
| C=CC(=O)OCC(F)(F)C(F)(F)C(F)(F)COC(=O)C=C | 7.96 µM (active) |  |
| OCCCCC(F)(F)C(F)(F)C(F)(F)C(F)(F)F |  | inactive |
| OCC(F)(F)C(F)(F)C(F)(F)C(F)(F)C(F)(F)C(F)(F)C(F)(F)C(F)(F)CO | 24.4 µM (active) |  |

system: not listed separately; test: CCTE_Shafer_MEA_dev_mutual_information_norm: CCTE's Neural Network Formation Assay for Mutual Information Normalization, Shafer Lab (AID 2284091);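 as to AC50: mutual information between electrodes summarised as area under curve across four recording days; potency is for a decrease in mutual information relative to DMSO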
Summary of the method: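 Developing rat cortical networks on 16-electrode MEA wells are treated throughout formation (DIV 0–12). Shared electrode information is recorded four times, converted to area-under-curve, and fitted for decreases against DMSO vehicle.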

| Compound | outcome | AC50 |
| --- | --- | --- |
| OCC(F)(F)C(F)(F)C(F)(F)C(F)(F)C(F)(F)C(F)(F)CO | inactive |  |
| OCC(O)CC(F)(F)C(F)(F)C(F)(F)C(F)(F)F (stereo unspecified) | inactive |  |
| O=S(=O)(O)CCC(F)(F)C(F)(F)C(F)(F)C(F)(F)F | inactive |  |
| NC(=O)C(F)(F)C(F)(F)C(F)(F)F | inactive |  |
| C=CC(=O)OCCC(F)(F)C(F)(F)C(F)(F)C(F)(F)F | inactive |  |
| CCN(CCO)S(=O)(=O)C(F)(F)C(F)(F)C(F)(F)C(F)(F)C(F)(F)C(F)(F)C(F)(F)C(F)(F)F | inactive |  |
| NC(=O)C(F)(F)C(F)(F)C(F)(F)C(F)F | inactive |  |
| C=CC(=O)OCC(F)(F)C(F)(F)C(F)(F)COC(=O)C=C |  | 1.73 µM (active) |
| O=S(=O)(O)CCC(F)(F)C(F)(F)C(F)(F)C(F)(F)C(F)(F)C(F)(F)C(F)(F)C(F)(F)F | inactive |  |
| CO[Si](C)(CCC(F)(F)C(F)(F)C(F)(F)C(F)(F)C(F)(F)C(F)(F)F)OC | inactive |  |
| OCC(F)(F)C(F)(F)C(F)(F)CO | inactive |  |
| OC(O)C(F)(F)C(F)(F)F | inactive |  |
| NC(O)(C(F)(F)F)C(F)(F)F | inactive |  |
| OCCCCC(F)(F)C(F)(F)C(F)(F)C(F)(F)F | inactive |  |
| CNS(=O)(=O)C(F)(F)C(F)(F)C(F)(F)C(F)(F)C(F)(F)C(F)(F)C(F)(F)C(F)(F)F | inactive |  |
| NC(=O)C(F)(F)C(F)(F)C(F)(F)C(F)(F)C(N)=O | inactive |  |
| OCC(F)(F)C(F)(F)C(F)(F)C(F)(F)C(F)(F)C(F)(F)C(F)(F)C(F)(F)CO | inactive |  |
| FC(F)(F)C(F)(F)C(F)(F)C(F)(F)C(F)(F)C(F)(F)C(F)(F)CCI | inactive |  |
| O=C(O)C(F)(F)C(F)(F)C(F)(F)OC(F)(F)F | inactive |  |
